PubChem BioAssay
Active and inactive are the calls of the source.

How the values were obtained:
[1] = E. coli DRC41 culture turbidity changes, primary screen, E. coli filamentation inducer project, strain DRC41, OD650, 48 h (AID 1152);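 note: E. coli MC1000 strain DRC41 lacking acrAB efflux pump and sulA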; details: E. coli DRC41 (acrAB sulA), higher = more signal, called active from +8 up or from −8 down
[2] = small-molecule binders of probe aLefty1, primary screen, biochemical, small-molecule microarray, 635/667 nm fluorescence (AID 1153); details: higher = more signal;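 note: score merges spot fluorescence with signal-to-noise ratio from the scanned slide images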
[3] = PSAC antagonists in infected red cells, primary screen, cell-based, P. falciparum Indochina, OD700, 1 h (AID 1154); details: P. falciparum Indochina infected RBC osmotic lysis, higher = more signal, called active from +8 up or from −8 down
[4] = PSAC antagonists in infected red cells, primary screen, cell-based, P. falciparum Indochina, OD700, 2 h (AID 1155);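 note: lysis reports solute entry through the parasite surface anion channel PSAC; channel blockers reduce lysis of infected cells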; details: P. falciparum Indochina infected erythrocytes, osmotic lysis OD700; higher = more signal, called active from +8 up or from −8 down
[5] = osmotic lysis modulators in infected erythrocytes, primary screen, PSAC antagonist project, cell-based, P. falciparum Indochina, OD700, 3 h (AID 1156); details: higher = more signal, called active from +8 up or from −8 down
[6] = PSAC antagonists in infected red cells, primary screen, cell-based, P. falciparum Indochina, OD700, 18 h (AID 1157); details: P. falciparum Indochina infected erythrocytes, osmotic lysis OD700, 18 h; higher = more signal, called active from +8 up or from −8 down
[7] = modulators of S6 phosphorylation in cells, primary screen, cell-based, A549, cytoblot, luminescence, serum-stimulated (AID 1158); details: A549 phospho-S6 cytoblot, 5 h, higher = more signal;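 note: serum-stimulated A549 lung adenocarcinoma cells; signal is phosphorylated S6 detected by cytoblot immunostaining with HRP secondary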
[8] = target: NADPH oxidase 2 (Homo sapiens) (UniProt P04839); assay: NOX2-dependent H2O2 signal modulators, primary screen, NOX inhibitor project, cell-based, HEK293-NOX2, PMA-stimulated, Amplex Red fluorescence (AID 1159); details: 45 min, higher = more signal, called active from +8 up or from −8 down; note: test concentration not given here
Chain of NADPH oxidase 2 (Homo sapiens) (P04839 whole entry, looked up): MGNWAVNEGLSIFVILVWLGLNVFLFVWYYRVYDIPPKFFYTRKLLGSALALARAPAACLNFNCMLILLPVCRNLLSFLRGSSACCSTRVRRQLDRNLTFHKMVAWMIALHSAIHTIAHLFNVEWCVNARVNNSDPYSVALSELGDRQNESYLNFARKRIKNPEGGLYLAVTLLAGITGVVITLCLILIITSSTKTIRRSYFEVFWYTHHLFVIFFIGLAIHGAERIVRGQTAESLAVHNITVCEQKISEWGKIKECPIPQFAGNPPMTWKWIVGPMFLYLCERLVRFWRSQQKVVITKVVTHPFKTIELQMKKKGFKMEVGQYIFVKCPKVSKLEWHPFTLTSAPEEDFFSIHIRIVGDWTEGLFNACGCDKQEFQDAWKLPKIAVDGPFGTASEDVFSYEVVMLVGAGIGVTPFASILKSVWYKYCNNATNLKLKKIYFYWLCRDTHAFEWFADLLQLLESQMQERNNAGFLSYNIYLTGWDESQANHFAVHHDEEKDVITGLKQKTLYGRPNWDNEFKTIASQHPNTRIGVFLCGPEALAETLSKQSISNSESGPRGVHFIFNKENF

[9] = target: NADPH oxidase 4 (Homo sapiens) (UniProt Q9NPH5); assay: NOX4-dependent H2O2 signal modulators, primary screen, NOX inhibitor project, cell-based, HEK293-NOX4, tetracycline-induced, Amplex Red fluorescence (AID 1160); details: 45 min, higher = more signal, called active from +8 up or from −8 down
Chain of NADPH oxidase 4 (Homo sapiens) (Q9NPH5 whole entry, looked up): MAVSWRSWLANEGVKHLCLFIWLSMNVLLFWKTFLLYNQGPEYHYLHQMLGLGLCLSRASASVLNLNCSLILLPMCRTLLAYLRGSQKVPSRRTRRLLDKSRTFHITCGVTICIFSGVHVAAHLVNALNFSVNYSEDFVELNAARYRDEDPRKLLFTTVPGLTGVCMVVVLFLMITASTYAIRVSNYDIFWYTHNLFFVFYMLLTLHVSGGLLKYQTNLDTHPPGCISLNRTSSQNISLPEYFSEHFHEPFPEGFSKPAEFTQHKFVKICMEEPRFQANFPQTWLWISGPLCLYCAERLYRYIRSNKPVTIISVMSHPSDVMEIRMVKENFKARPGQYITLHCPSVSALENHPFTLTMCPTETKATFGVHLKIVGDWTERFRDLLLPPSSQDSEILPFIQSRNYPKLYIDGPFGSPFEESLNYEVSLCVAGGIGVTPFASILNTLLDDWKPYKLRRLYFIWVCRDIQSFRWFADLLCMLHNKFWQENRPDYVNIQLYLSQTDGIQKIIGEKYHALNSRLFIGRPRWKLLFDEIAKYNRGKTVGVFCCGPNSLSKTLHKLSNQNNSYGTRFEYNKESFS

[10] = target: NADPH oxidase 5 (Homo sapiens) (UniProt Q96PH1); assay: NOX5-dependent H2O2 signal modulators, primary screen, NOX inhibitor project, cell-based, HEK293-NOX5, Amplex Red fluorescence (AID 1161); details: HEK293-NOX5, ionomycin, 45 min, higher = more signal
Chain of NADPH oxidase 5 (Homo sapiens) (Q96PH1 whole entry, looked up): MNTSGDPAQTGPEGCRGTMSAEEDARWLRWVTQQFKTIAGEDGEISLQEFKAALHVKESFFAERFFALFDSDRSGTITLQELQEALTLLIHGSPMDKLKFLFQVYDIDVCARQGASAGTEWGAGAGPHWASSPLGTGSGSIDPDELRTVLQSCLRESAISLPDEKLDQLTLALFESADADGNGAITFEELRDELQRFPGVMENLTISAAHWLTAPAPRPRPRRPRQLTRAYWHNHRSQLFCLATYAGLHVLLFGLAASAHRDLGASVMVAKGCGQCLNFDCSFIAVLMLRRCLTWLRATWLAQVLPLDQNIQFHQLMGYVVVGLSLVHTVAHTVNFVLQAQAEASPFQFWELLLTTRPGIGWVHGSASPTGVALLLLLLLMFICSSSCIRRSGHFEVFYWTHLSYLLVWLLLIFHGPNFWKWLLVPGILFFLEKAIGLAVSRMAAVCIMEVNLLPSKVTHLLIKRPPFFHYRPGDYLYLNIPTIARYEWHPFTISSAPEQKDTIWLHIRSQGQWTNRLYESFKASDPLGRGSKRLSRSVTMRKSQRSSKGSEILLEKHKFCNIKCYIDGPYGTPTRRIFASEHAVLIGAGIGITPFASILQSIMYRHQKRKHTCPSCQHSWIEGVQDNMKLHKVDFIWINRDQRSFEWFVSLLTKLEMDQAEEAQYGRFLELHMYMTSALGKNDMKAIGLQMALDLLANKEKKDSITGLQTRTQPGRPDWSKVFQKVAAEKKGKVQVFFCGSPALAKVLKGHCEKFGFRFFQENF

| SMILES | z-score [1] | composite z-score [2] | z-score [3] | z-score [4] | z-score [5] | z-score [6] | z-score [7] | z-score [8] | z-score [9] | z-score [10] |
| --- | --- | --- | --- | --- | --- | --- | --- | --- | --- | --- |
| CC(=CC1CCCCC1)[C@@H](NC(=O)c1ccc(C(F)(F)F)cc1)c1ccc(-c2ccccc2)cc1 | -2.14 (inactive) | 0.117 | 3.47 (inactive) | 1.03 (inactive) | 0.482 (inactive) | 0.813 (inactive) | 0.299 | -0.709 (inactive) | -0.683 (inactive) | 0.0858 |
| CC(C)OC(=O)CC(=O)CC(O)c1ccc(C#N)cc1 (stereo not given) | 0.567 (inactive) | 0.213 | 1.96 (inactive) | -0.344 (inactive) | -0.745 (inactive) | -1.79 (inactive) | 1.02 | 0.574 (inactive) | -0.518 (inactive) | -0.252 |
| O=C1[C@]2(CO)C=C(Br)[C@@H](C[C@@H]2c2ccccc2)[C@@]12CO2 | 0.168 (inactive) | -0.188 | 0.0883 (inactive) | 0.0579 (inactive) | -0.533 (inactive) | -0.187 (inactive) | -0.364 | 0.538 (inactive) | 0.662 (inactive) | -0.211 |
| CCCCC=C[C@@H](NC(=O)c1ccco1)c1ccccc1 | -1.24 (inactive) | 0.0701 | 1.02 (inactive) | 0.941 (inactive) | -0.279 (inactive) | 0.813 (inactive) | 0.782 | -0.226 (inactive) | 0.76 (inactive) | 1.01 |
| O=C1OCCC=C[C@H]2OC34C=CCN(Cc5ccccc5)C(=O)[C@H]3N(CCCCCO)C(=O)[C@@H]4C12 (stereo not given in full) | 1.8 (inactive) | 0.282 | 1.77 (inactive) | 0.18 (inactive) | 2.12 (inactive) | 0.551 (inactive) | 0.469 | 1.39 (inactive) | 0.701 (inactive) | 1.38 |
| COc1ccc(CCNC(=O)[C@@]2(Sc3ccc(C)cc3)CC(=O)N(Cc3ccccc3Cl)[C@@H]2c2ccc(CO)cc2I)cc1 | 0.265 (inactive) | 0.198 | 9.86 (active) | 0.902 (inactive) | 1.53 (inactive) | 0.231 (inactive) | 0.0671 | 1.54 (inactive) | -1.54 (inactive) | 1.32 |
| CCOC(=O)C[C@H]1[C@H](OC(=O)Cc2ccc3c(c2)OCO3)[C@@H](NC(=O)c2ccc(-c3ccccc3)cc2)c2cc(OCCCO)ccc2N1C(=O)c1ccccc1 | 2.36 (inactive) | -0.122 | 8.3 (active) | 1.63 (inactive) | -0.825 (inactive) | 0.505 (inactive) | -0.0321 | -0.588 (inactive) | 0.674 (inactive) | 1.8 |
| C=C[C@H](C)[C@@H](O)c1ccc(O)c2ccccc12 | 0.048 (inactive) | 0.169 | 1.01 (inactive) | 1.05 (inactive) | 0.0353 (inactive) | 1.02 (inactive) | -0.157 | -5.28 (inactive) | -1.05 (inactive) | 1.33 |
| CN(C)CCCNC(=O)[C@@]1(Cc2ccccc2I)c2ccccc2C(=O)N(Cc2ccccc2C(F)(F)F)[C@H]1c1ccc(CO)cc1 | -2.14 (inactive) | -0.0536 | 11.8 (active) | 1.49 (inactive) | -0.231 (inactive) | 0.649 (inactive) | -0.349 | -10 (active) | -4.55 (inactive) | -4.63 |
| O=C1N(CCS(=O)(=O)c2ccccc2)Cc2ccccc2[C@H]2OC(c3ccc(OCCCO)cc3)=N[C@@]12CCS(=O)(=O)c1ccccc1 | -0.0143 (inactive) | 0.197 | 31.1 (active) | 28.4 (active) | 3.2 (inactive) | 6.48 (inactive) | 0.834 | 0.644 (inactive) | 1.5 (inactive) | 0.357 |
| COCCOC(=O)N1C(=O)[C@@]2(c3cc(C#CC4=CCCCC4)ccc31)[C@H](C(=O)N1CCc3cc(OC)c(OC)cc3C1)[C@H]1C(=O)O[C@H](c3ccccc3)[C@H](c3ccccc3)N1[C@@H]2c1ccccc1OCCO | 0.585 (inactive) | -0.012 | 2.4 (inactive) | 0.876 (inactive) | 0.827 (inactive) | 0.703 (inactive) | -0.113 | 1.72 (inactive) | 0.58 (inactive) | 1.99 |
| CC(c1ccccc1)C(O)C1C=CC2C(=O)NC(=O)C2N1Nc1ccccn1 (stereo not given) | -0.671 (inactive) | 0.314 | 0.887 (inactive) | 0.561 (inactive) | -0.255 (inactive) | 0.801 (inactive) | -0.8 | -0.479 (inactive) | -3.8 (inactive) | -1.79 |
| NC(=O)NCC#Cc1ccc2c(c1)[C@]1(C(=O)N2)[C@H](C(=O)N2CCCCCCC2)[C@H]2C(=O)O[C@H](c3ccccc3)[C@H](c3ccccc3)N2[C@@H]1c1ccc(OCCO)cc1 | -0.518 (inactive) | 1.4 | 2.66 (inactive) | 0.66 (inactive) | 0.391 (inactive) | 0.286 (inactive) | -0.378 | 1.35 (inactive) | -1.11 (inactive) | -0.67 |
